POLI inh: blocks human DNA polymerase iota activity; Q9UNA4; Pol iota fluorescent replication assay, 10 min; Potency, µM (top dose mostly 115 µM), for the others: at the top dose activity, negative = inhibition, most hits filed as inhibitors; 1% of 390,000 active; also: potency is read from the fitted curve at half-maximal effect
Target sequence (Q9UNA4 whole entry, looked up): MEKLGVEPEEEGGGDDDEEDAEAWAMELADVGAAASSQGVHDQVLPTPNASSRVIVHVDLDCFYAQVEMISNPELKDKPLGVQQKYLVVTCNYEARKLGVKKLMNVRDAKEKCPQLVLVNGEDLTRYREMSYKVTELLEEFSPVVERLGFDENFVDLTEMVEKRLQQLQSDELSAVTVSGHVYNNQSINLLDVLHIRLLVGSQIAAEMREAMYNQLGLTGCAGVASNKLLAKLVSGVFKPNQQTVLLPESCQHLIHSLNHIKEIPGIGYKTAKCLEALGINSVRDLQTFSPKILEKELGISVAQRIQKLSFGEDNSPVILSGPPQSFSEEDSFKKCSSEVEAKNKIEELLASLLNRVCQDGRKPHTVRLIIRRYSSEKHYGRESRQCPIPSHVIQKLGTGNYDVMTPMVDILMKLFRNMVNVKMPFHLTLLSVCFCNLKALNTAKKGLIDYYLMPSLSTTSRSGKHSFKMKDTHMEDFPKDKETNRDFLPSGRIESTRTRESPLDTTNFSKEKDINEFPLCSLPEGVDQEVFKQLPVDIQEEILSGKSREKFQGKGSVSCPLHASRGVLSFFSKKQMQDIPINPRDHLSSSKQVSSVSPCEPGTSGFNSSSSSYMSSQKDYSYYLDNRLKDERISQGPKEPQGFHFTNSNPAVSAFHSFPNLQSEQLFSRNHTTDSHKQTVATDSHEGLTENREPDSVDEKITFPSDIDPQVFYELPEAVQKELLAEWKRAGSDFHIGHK
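Fluorescent replication assay read twice, at 0 min and 10 min after adding 50 nM (final) substrate. Enzyme (10 nM) and compounds were first incubated 15 min at room temperature; enzyme-free buffer wells were negative controls.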
Pol kappa inh-1: DNA polymerase kappa (human) inhibition; Q9UBT6; purified Pol kappa, fluorescent DNA synthesis assay, 10 min; Potency, µM (series often up to 107 µM), inactives show top-dose activity, negative = inhibition, most hits filed as inhibitors; 0.53% of 400,000 active; also: potency is read from the fitted curve at half-maximal effect; % is scaled to controls: 0 for no effect and ±100 for the full control effect
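Inhibition of 10 nM Pol kappa is measured by a fluorescent read-out at 0 and 10 min following addition of 50 nM substrate (final), with a 15-min room-temperature compound preincubation.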
TDP1 inh: blocks human tyrosyl-DNA phosphodiesterase 1; Q9NUW8; recombinant TDP1, AlphaScreen DNA substrate cleavage; Potency, µM (doses to about 130 µM), inactives show at the highest dose activity change, negative = inhibition, actives largely listed as inhibitors; 0.28% of 350,000 active; also: potency is read from the fitted curve at half-maximal effect; % is scaled to controls: 0 for no effect and ±100 for the full control effect; nearly all actives have a fitted effect of over 40% in size
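Recombinant E. coli-expressed Tdp1 (1 nM) preincubated with compound 15 min at RT, then 5'-biotin/3'-phosphotyrosine-FITC DNA substrate (15 nM) added for 5 min. AlphaScreen beads (10 ug/ml) added, 10 min RT; tyrosine-FITC cleavage read as signal loss.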
Pol eta inh-1: DNA polymerase eta (human) inhibition. Q9Y253. recombinant Pol eta, fluorescent DNA replication assay. Potency, µM (doses to about 114 µM), for the others: at the top dose activity change, negative = inhibition, most hits filed as inhibitors. 1.2% of 390,000 active. AID 588591; also: potency is read from the fitted curve at half-maximal effect; % is scaled to controls: 0 for no effect and ±100 for the full control effect
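Fluorescent replication assay: 50 nM final substrate added after a 15 min room-temperature compound preincubation with 10 nM enzyme. Signal taken at 0 min and again at 10 min.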
Pol beta inh: DNA polymerase beta (human) inhibition | P06746 | Pol beta primer extension/strand displacement, fluorescence kinetic | Potency, µM (series often up to 114 µM), without a hit: at the top dose activity change, negative = inhibition, usual class: inhibitors | 1.3% of 340,000 active | AID 485314; also: potency is read from the fitted curve at half-maximal effect; % is scaled to controls: 0 for no effect and ±100 for the full control effect
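Reaction started by 50 nM substrate onto compound-treated Pol beta (10 nM, 15 min preincubation, room temperature); plates read at 0 min and 10 min. Normalized concentration-effect data fitted by four-parameter Hill equation.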
BAZ2B confirm: confirmation of human BAZ2B bromodomain inhibitors | shares compounds with Pol kappa inh-1 | AlphaScreen BAZ2B / biotin-H3K14Ac peptide displacement | Potency, µM, hits mostly inhibitors | 100% of 25 active; calls by dose curve
BAZ2B bead ctr: AlphaScreen signal interference, BAZ2B hit counter-screen. shares compounds with Pol kappa inh-1. AlphaScreen biotin-His6 peptide bead counterscreen, signal decrease. Potency, µM (top dose mostly 57.1 µM), for the others: top-dose activity change, negative = inhibition, hits mostly inhibitors. 25 tested, under 10 active. AID 588859;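 active = clear concentration-dependent signal drop in the bead assay lacking the target, so a primary-screen artifact; inconclusive = weak, partial or single-dose response; inactive = no response, so a real primary hit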
TbPGK inh: blocks T. brucei phosphoglycerate kinase; AID 686980; shares compounds with Pol kappa inh-1; 79% of 500 active; TbPGK coupled GAPDH assay, Kinase-Glo luminescence; Potency, µM (top dose mostly 57.5 µM), for inactives: at the highest dose activity change, negative = inhibition, most hits filed as inhibitors; also: potency is read from the fitted curve at half-maximal effect; % is scaled to controls: 0 for no effect and ±100 for the full control effect; nearly all actives have a fitted effect of over 65% in size
Pol iota confirm: Human Pol iota inhibitor confirmatory assay; Pol iota primer extension, TAMRA/BHQ fluorescence; shares compounds with Pol kappa inh-1; Potency, µM, hits mostly inhibitors; 77% of 1,500 active; also: potency is read from the fitted curve at half-maximal effect
GALK confirm: galactokinase (human) inhibition, confirmation | shares compounds with Pol eta inh-1 | Potency, µM (top dose mostly 115 µM), inactives show at the top dose activity, negative = inhibition, most hits filed as inhibitors | purified GALK, Kinase-Glo ATP depletion luminescence | 70% of 150 active | AID 2015
GALK redox cs: counter-screen for GALK inhibitors: redox cycling H2O2 generation. shares compounds with Pol eta inh-1. Phenol red-HRP H2O2 redox cycling, absorbance 600 nm. Potency, µM (highest dose often 115 µM), without a hit: at the highest dose activity change, negative = H2O2 signal, usual class: inhibitors. 40% of 150 active. AID 2035
HEK293 viability: HEK-293 cytotoxicity, GALK inhibitor secondary. shares compounds with Pol eta inh-1. HEK-293 viability, ATP luminescence (CellTiter-Glo), 24/48 h. Potency, µM (highest dose often 46.1 µM), for inactives: at the highest dose activity change, negative = cytotoxicity, most hits filed as inhibitors. 10% of 170 active. AID 2547; also: potency is read from the fitted curve at half-maximal effect; % is scaled to controls: 0 for no effect and ±100 for the full control effect
Pol kappa inh-2: confirmation of human DNA polymerase kappa inhibitors; shares compounds with Pol eta inh-1; Potency, µM, usual class: inhibitors; 76% of 920 active; purified Pol-kappa, fluorescent strand-displacement substrate; also: potency is read from the fitted curve at half-maximal effect
Pol eta inh-2: Pol eta (human) inhibition, cherry-pick confirmation; shares compounds with Pol eta inh-1; Pol eta primer extension, TAMRA/BHQ fluorescence, 10 min; Potency, µM, most hits filed as inhibitors; 64% of 2,600 active; also: potency is read from the fitted curve at half-maximal effect
* hit, by the source's call; ? = inconclusive; . = no result given; [ ] = remark or other dose. The list is not random: actives were taken first. Their share in the collection is about 2.4%. Unless noted, calls follow the shape of the dose curve; as a rule, active = well fitted curve in the direction sought with a large enough effect; inconclusive = small, poorly fitted or top-dose-only effect, or another doubt; inactive = no such curve, though single readings can be large; an effect the other way counts as inactive or inconclusive.

SMILES | POLI inh | Pol kappa inh-1 | TDP1 inh | Pol eta inh-1 | Pol beta inh | Pol iota confirm | Pol eta inh-2 | others
COC(=O)c1nc(-c2ccc3c(n2)C(=O)C(N)=C(OC)C3=O)c(N)c(-c2ccc(OC)c(OC)c2O)c1C | 8.9µM* | ? | 1% | 10µM* | ? | 47* | ? | GALK confirm=5.3µM*;GALK redox cs=6.7µM*;HEK293 viability=-4%
C=C1CCC(O)C/C1=C/C=C1\CCC[C@]2(C)[C@@H]([C@H](C)CCCC(C)C)CC[C@@H]12 (stereo partly drawn) | . | 5%[60.1 µM] | 11% | . | . | . | .
Cc1ccc(N2C(=O)NC(=O)/C(=C\c3cc(C)n(-c4sc5c(c4C#N)CCCC5)c3C)C2=O)cc1 | ? | -37% | 8% | 20µM* | ? | 67* | 19*
O=C1NC(=O)N(Cc2ccccc2)C(=O)/C1=C/c1cnn(-c2ccccc2)c1 | . | . | -3% | . | -24% | . | .
CC(O)CCl (stereo not drawn) | . | . | 5% | . | . | . | .
O=C(Cc1cc(=O)oc2cc(O)ccc12)NN=Cc1ccc(N(CCCl)CCCl)cc1 | ? | ? | . | 16µM* | . | ? | ?
CC1=C(C(=O)O)N2C(=O)C(NC(=O)c3nn(C)cc3[N+](=O)[O-])C2SC1 (stereo not drawn) | ? | -4% | -11% | -10% | 19% | . | .
CCn1nc(/C=C/c2ccccc2)nc2c(=O)n(C)c(=O)nc1-2 | -92% | 1% | -3% | 0.79µM* | -11% | 0.75* | 0.76* | TbPGK inh=0.52µM*
Brc1cccc(-c2ccccc2)c1 | . | . | 1% | . | . | . | .
COc1cccc(N2C(=O)/C(=C/c3ccc(C)o3)C(=O)NC2=S)c1 | ? | -10% | . | 13µM* | 45µM* | . | 60* | Pol kappa inh-2=30*
N#CC(Cl)Cl | . | . | -6% | . | . | . | .
CCC1OC2(C)C(O)C(/C=C/C=C/C=C/c3oc(=O)cc(OC)c3C)OC1(C)C2OC(C)=O (stereo not drawn) | . | 15%[60.1 µM] | 13% | . | . | . | .
CCOc1ccc(N2C(=O)NC(=O)/C(=C\c3cc(OC)c(OC)cc3[N+](=O)[O-])C2=O)cc1 | ? | -18% | -12% | -5% | 16% | . | .
O=C(c1cccc2ccccc12)C1CCCN(C2CCC2)C1 (stereo not drawn) | ? | ? | 4% | ? | -10% | . | ?
Cc1ccc(NS(=O)(=O)c2ccc(Cl)c(N=Nc3c(O)[nH]c(=O)[nH]c3=O)c2)cc1Cl | ? | -3% | -8% | 22µM* | . | . | . | Pol kappa inh-2=60*
CCN(CC(=O)Nc1c(F)cccc1F)C(=O)/C=C/c1ccc2ccccc2n1 | 4.5µM* | 8.9µM* | . | 1.1µM* | . | 9.5* | 19* | BAZ2B confirm=14*;BAZ2B bead ctr=?
COc1ccc(CN2C(=O)NC(=O)/C(=C\c3ccco3)C2=O)cc1 | ? | 25µM* | . | 8.9µM* | 13µM* | 27* | 27*
O=C1NC(=O)N(c2cccc(Cl)c2)C(=O)/C1=C\c1ccc(Sc2nc3ccccc3[nH]2)o1 | ? | 22µM* | . | 18µM* | 32µM* | 75* | 27*
Cn1cccc1C(=O)OCC(=O)NCc1cccs1 | 105% | -4% | 1% | -16% | . | . | .
CCOC(=O)CCN(SN(C)C(=O)Oc1cccc2c1OC(C)(C)C2)C(C)C | . | 0%[60.1 µM] | -12% | . | . | . | .
COc1ccc(C=C(C(=O)O)c2ccc(OC)cc2)cc1 | 75% | -13% | . | -21% | . | . | .
CN=C=S | . | . | 3% | . | . | . | .
CCOc1cccc(N2C(=O)/C(=C/c3ccco3)C(=O)NC2=S)c1 | ? | 22µM* | . | 3.2µM* | 7.9µM* | 9.5* | 15* | TbPGK inh=9.2µM*
O=C(O)Cc1ccc(-n2cccc2)cc1 | 13µM* | 45µM* | 5% | 3.5µM* | 4.5µM* | 12* | 7.6* | BAZ2B confirm=25*;BAZ2B bead ctr=?
O=C(c1cccc2ccccc12)C1CCCN(Cc2ccon2)C1 (stereo not drawn) | -17% | -12% | 2% | -7% | 24% | . | .
CCOC(=O)c1c(C)[nH]c(C)c1S(=O)(=O)N1CCC(C(=O)N2CCN(c3cccc(Cl)c3)CC2)CC1 | 32% | -5%[60.1 µM] | -1% | -15% | 31% | . | .
O=C1NC(=S)NC(=O)C1=Cc1cccn1-c1ccc(O)cc1 | 2.2µM* | 18µM* | -8% | 3.5µM* | 25µM* | 7.5* | 6* | TbPGK inh=16µM*
O=[N+]([O-])c1cc(S(=O)(=O)c2ccc(O)c([N+](=O)[O-])c2)ccc1O | 18µM* | 45µM* | . | 2.8µM* | 11µM* | 60* | 30* | Pol kappa inh-2=6.7*

High-throughput results as filed in PubChem.
